IL-1B inflam inh – qHTS for Inhibitors of Inflammasome Signaling: IL-1-beta AlphaLISA Primary Screen; AID 743279, 2014; THP-1 LPS/ATP IL-1B secretion, AlphaLISA, 16 h; active compounds read low; activity change, % at 57.5 µM; 360,000 compounds, 4.7% hits; in the data active = activity change below about -50%; inconclusive = mostly about -30% to -49%
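THP-1 cells pretreated 1 hr with compounds (up to 57.5 uM final), then stimulated with LPS (250 ng/mL final) plus ATP (1.25 mM final); secreted IL-1B measured by AlphaLISA after 16 hr, decreased signal indicating inhibition.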
HT1080 IDH1KD tx – qHTS for induction of synthetic lethality in tumor cells producing 2HG: qHTS for the HT-1080-IDH1KD cell line. AID 686971, 2013. Potency, µM (series often up to 46.1 µM), without a hit: at the top dose activity, negative = toxicity, most hits filed as cytotoxic. HT-1080 IDH1 knockdown viability, ATP luminescence, 48 h. 360,000 compounds, 2% hits;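 also: potency is read from the fitted curve at half-maximal effect; 0% = DMSO wells and -100% = cell-free medium wells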
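% activity derives from luminescence (CellTiter-Glo), normalised to DMSO and no-cell wells. HT-1080-IDH1KD cells, 750/well, had 48 h compound exposure at 37 °C.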
HT1080-NT tox – qHTS for induction of synthetic lethality in tumor cells producing 2HG: qHTS for the HT-1080-NT fibrosarcoma cell line. HT-1080-NT fibrosarcoma viability, CellTiter-Glo ATP luminescence, 48 h. Potency, µM (series often up to 46.1 µM), for the others: at the highest dose activity, negative = less viability, usual class: cytotoxic. 360,000 compounds, 1.6% hits;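 also: NT is the 2HG producing partner of a matched IDH1 knockdown line; potency is read from the fitted curve at half-maximal effect; 0% = DMSO-treated cells and -100% = media-only wells without cells; nearly all actives have a fitted effect of over 55% in size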
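Compounds were tested in concentration-response format on HT-1080-NT cells for 48 hours at 37 degrees C. Cell viability came from CellTiter-Glo luminescence; curves were classified by r2, response magnitude and activity.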
DT40 TDP1 no CPT – qHTS for Inhibitors of human tyrosyl-DNA phosphodiesterase 1 (TDP1): qHTS in cells in absence of CPT. DT40 Tdp1-/- hTDP1 cells, no CPT, ATP luminescence, 48 h. Potency, µM (doses to about 46.2 µM), without a hit: at the highest dose activity change, negative = growth inhibition, hits mostly inhibitors. 420,000 compounds, 15% hits; also: potency is read from the fitted curve at half-maximal effect; nearly all actives have a fitted effect of over 55% in size
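Chicken DT40 Tdp1-/- cells complemented with human TDP1, screened without camptothecin (DMSO vehicle only), 400 cells/well. Compounds pin-transferred, cells incubated at 37 °C for at least 48 hr. Growth read as ATP-dependent luminescence (CellTiter-Glo, 30 min at RT).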
DT40 TDP1 CPT – qHTS for Inhibitors of human tyrosyl-DNA phosphodiesterase 1 (TDP1): qHTS in cells in presence of CPT; chicken DT40 Tdp1-/-;hTDP1 cells + 20 nM CPT, ATP luminescence, 48 h; Potency, µM (highest dose often 46.2 µM), for inactives: at the top dose activity change, negative = growth inhibition, actives largely listed as inhibitors; 420,000 compounds, 12% hits; AID 686979, 2013; also: potency is read from the fitted curve at half-maximal effect; nearly all actives have a fitted effect of over 55% in size
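Chicken DT40 Tdp1-/- cells stably complemented with human TDP1 were seeded at 400 cells/well in medium containing 20 nM camptothecin, exposed to pin-transferred compounds, and grown at 37 °C for at least 48 hr. Viability was read as ATP luminescence.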
ELG1 DNA repair – qHTS screen for small molecules that inhibit ELG1-dependent DNA repair in human embryonic kidney (HEK293T) cells expressing luciferase-tagged ELG1 | AID 504467, 2011 | 330,000 compounds, 2.3% hits | Potency, µM (highest dose often 46.1 µM), inactives show at the top dose activity change, negative = inhibition, actives largely listed as inhibitors | HEK293T ELG1-luciferase reporter, luminescence, 16 h; DNA damage induced by 5-fluorouridine; also: potency is read from the fitted curve at half-maximal effect; nearly all actives have a fitted effect of over 55% in size
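In this reporter screen, reduction of luminescence relative to DMSO vehicle indicated activity. Compounds and 5-fluorouridine were added together to 2,000 cells per well, incubated for 16 hr at 37 °C, then developed with ONE-Glo.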
Active calls of the source: *; ? = inconclusive; / = no result given. Shown are actives, neighbours in structure and some others; about 19% of the full set was active somewhere. Unless noted, calls follow the shape of the dose curve; as a rule, active = well fitted curve in the direction sought with a large enough effect; inconclusive = small, poorly fitted or top-dose-only effect, or another doubt; inactive = no such curve, though single readings can be large; an effect the other way counts as inactive or inconclusive. Unless noted, % is scaled to controls: 0 for no effect and ±100 for the full control effect.

SMILES | IL-1B inflam inh | HT1080 IDH1KD tx | HT1080-NT tox | DT40 TDP1 no CPT | DT40 TDP1 CPT | ELG1 DNA repair
CNC(=S)N(CCc1ccc(OC)c(OC)c1)C1CC(=O)N(c2ccccc2)C1=O (stereo not given) | / | ? | -8% | 26µM* | ? | ?
Cn1nccc1C(=O)NCC1CCC2(CCN(Cc3cccc4ncccc34)CC2)O1 (stereo not given) | / | / | / | -22% | -1% | /
N#CC1=C(N)Oc2cc(N)ccc2C1c1ccccc1F (stereo not given) | 32 | 16µM* | 15µM* | 8.2µM* | 7.3µM* | -15%
CC(C)CN(C)C(=O)CC1C(=O)NCCN1C (stereo not given) | 2 | 12% | 17% | -11% | -13% | 27%
CCc1nc2ccc(C(=O)NCCc3ccccn3)cn2c1N(C)Cc1cccs1 | -21 | 15% | 8% | 18µM* | ? | /
COc1ccc(NCc2cc3cc4c(cc3n(CC(=O)Nc3ccc(F)cc3F)c2=O)OCO4)cc1 | / | / | / | 15µM* | 6.5µM* | /
Cc1cccc(NC(=O)c2nc[nH]c2C(=O)N[C@@H](C)CO)c1 | / | -3% | 20% | -21% | 1% | /
Cc1nc(N2CCC(C)CC2)c2c(C)c(C(=O)Nc3ccccc3C(F)(F)F)sc2n1 | -4 | -12% | 0% | ? | ? | 15µM*
Cc1ccccc1Cn1c(CN2CCCC(C)C2)nc2c1c(=O)n(C)c(=O)n2C (stereo not given) | / | / | / | 5.8µM* | 8.2µM* | /
CC(C)(C)CC(=O)OCC(=O)[C@@]12OC(C)(C)O[C@@H]1C[C@H]1[C@@H]3CCC4=CC(=O)C=C[C@]4(C)[C@@]3(F)[C@@H](O)C[C@@]12C | / | / | / | -13% | -23% | /
CN(c1ccccc1)S(=O)(=O)c1cccc(C(=O)Nc2ccc(N3CCOCC3)cc2)c1 | ? | -6% | -11% | 18µM* | ? | 18µM*
CC(C)C[C@H]1CNC(=O)C(=O)N1CC1CCN(CC2CCC(C(C)(C)C)CC2)CC1 (stereo not given in full) | ? | 4% | 4% | ? | -10% | /
CCOC(=O)c1c(NC(=O)CSc2nc3cc(Cl)ccc3s2)sc(C(C)=O)c1C | / | / | / | / | / | -9%
OCCNc1ncnc2c1cnn2Cc1ccccc1 | -14 | 4% | -3% | 7% | -9% | -1%
CCOC(=O)c1oc2ccccc2c1NC(=O)c1ccc(Cl)s1 | -13 | 8% | 3% | ? | ? | -4%
CCOC(=O)C1C(=O)OC(C)(C)C1C(CC)C(=O)c1c(C)cc(C)cc1C (stereo not given) | 59 | 4% | 6% | 9.2µM* | 18µM* | ?
O=C(CCN1C(=O)C2CCCCC2C1=O)Nc1ccc(F)c(F)c1F (stereo not given) | 16 | 18% | 5% | -25% | -2% | ?
Cc1ccc(F)cc1NC(=O)CCNC(=O)c1ccc([N+](=O)[O-])cc1 | -74* | 6% | 3% | ? | -23% | 14%
Cc1cc(-c2cn3ccccc3n2)c(C)n1-c1ccccc1 | -11 | ? | ? | 16µM* | ? | ?
COc1ccccc1C(=O)NNC1=NS(=O)(=O)c2ccccc21 | 4 | 15% | -2% | -10% | -3% | ?
COc1ccc(S(=O)(=O)n2cnc3cc(C)c(C)cc32)cc1C | -53* | 0% | ? | ? | 12µM* | ?
O=c1c2c(-c3cccs3)csc2ncn1-c1ccccc1 | -2 | -6% | -17% | ? | -28% | -9%
COc1ccc(/C(C)=N/NC(=O)CNC(=O)/C=C\c2ccco2)cc1 | 84 | -1% | 0% | 9.2µM* | 13µM* | -3%
CCCNCc1cc(OC)c(OCc2ccccc2)cc1Br | ? | -16% | -22% | ? | ? | 28%
CN(C)c1ccc(C=O)cc1 | / | / | / | 10% | -8% | /
SMILES | IL-1B inflam inh | HT1080 IDH1KD tx | HT1080-NT tox | DT40 TDP1 no CPT | DT40 TDP1 CPT | ELG1 DNA repair
COc1ccc(-c2noc(-c3cc(C(C)C)[nH]n3)n2)cc1 | / | / | / | 18µM* | 21µM* | /
CCOCCCNC(=O)c1cc2c(-c3ccc(OC)c(OC)c3)nn(C)c2s1 | / | / | / | 18µM* | 7.3µM* | /
Cc1nc(-c2ccccc2)cc(N2CCCC2)n1 | 0 | 3% | 10% | -15% | 0% | 20%
Cc1ccccc1Cn1c(CN2CCN(c3ccc(F)cc3)CC2)nc2c1c(=O)n(C)c(=O)n2C | / | / | / | / | / | -6%
CC(=O)Nc1ccc(NC(=O)c2cc(-c3ccccc3)nc3ccccc23)cc1 | -18 | -15% | -21% | 12µM* | ? | ?
CCCCOc1ccc(OC(=O)c2cccnc2)cc1 | -3 | ? | -7% | 16µM* | 21µM* | 11%
O=C(Nc1nnc(-c2ccc(Cl)cc2)o1)c1nc2ccccc2s1 | 21 | -16% | -2% | 21µM* | ? | 37%
CCN(C[C@H]1N[C@@](CC)(C(=O)OC)[C@H]2C(=O)N(Cc3ccccc3)C(=O)[C@@H]12)C(=O)c1ccc(C)cc1 | 0 | -3% | 7% | 15µM* | ? | 8.2µM*
COCCN1C(=O)c2[nH]nc(-c3ccccc3O)c2C1c1ccc(OC)cc1 (stereo not given) | -24 | -17% | -2% | -20% | -4% | 0%
CS(=O)(=O)c1ccccc1C(=O)Nc1ccc(-c2nc3ccccc3[nH]2)cc1 | -7 | 0% | 3% | ? | -23% | ?
Cc1ccc(S(=O)(=O)N(C(=O)c2ccncc2)c2ccc(OC(=O)c3ccncc3)cc2)cc1 | ? | -3% | -4% | ? | ? | -12%

Assay outcomes (PubChem)
